Screening results deposited in PubChem BioAssay by The Scripps Research Institute Molecular Screening Center.
Sampled rows, rich in hits. Any-hit rate of the full collection: about 2%.
M1 PAM parental: counter-screen for M1 PAMs: effect in parental CHO-K1 cells; ATP EC20, Fluo-8 calcium fluorescence; 0% at ATP EC20, 100% at ATP max; activation, % at 3 µM; 0.02% of 360,000 active; AID 602247;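 active means activation above the run cutoff, the mean activation of all test compounds plus 3 SD, cut at about 40% in these data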;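 further: peak over basal fluorescence ratio in a 140 s read after ATP addition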
CHO-K1 Ca ag: nonselective activator or artifact in parental CHO-K1 cells. AID 602248. 0.48% of 360,000 active. activation, % at 3 µM. Fluo-8 calcium fluorescence; scaled to maximal ATP response, vehicle zero; in the data active means activation above about 15%;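 further: untransfected CHO-K1 host cells lacking M1 receptor as counterscreen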
CHRM4 agonist: agonists of human muscarinic M4 receptor (CHRM4); CHO-K1 hM4/Gqi5, Fluo-8 calcium fluorescence; vehicle 0%, full acetylcholine response 100%; 0.14% of 360,000 active; activation, % at 3 µM; P08173;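 active means activation above the run mean over all test wells plus 3 SD, cut at about 32% in these data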;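 further: peak over basal fluorescence ratio per well then scaled between controls; 0% = DMSO wells and 100% = acetylcholine at EC100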
Target sequence (P08173 whole entry, looked up): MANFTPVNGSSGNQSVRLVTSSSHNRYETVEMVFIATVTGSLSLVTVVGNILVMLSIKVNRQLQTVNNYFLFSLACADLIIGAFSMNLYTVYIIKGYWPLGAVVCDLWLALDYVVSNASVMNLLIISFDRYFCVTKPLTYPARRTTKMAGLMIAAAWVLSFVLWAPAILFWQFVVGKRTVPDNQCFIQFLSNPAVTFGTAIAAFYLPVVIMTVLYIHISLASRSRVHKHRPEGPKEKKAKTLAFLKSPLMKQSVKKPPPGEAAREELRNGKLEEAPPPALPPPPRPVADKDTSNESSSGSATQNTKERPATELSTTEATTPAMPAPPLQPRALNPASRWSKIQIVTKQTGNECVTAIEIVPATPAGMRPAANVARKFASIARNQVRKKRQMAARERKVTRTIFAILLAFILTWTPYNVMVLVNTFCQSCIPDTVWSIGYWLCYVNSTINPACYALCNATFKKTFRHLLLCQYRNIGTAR
CHO-K1 Ca antag: M1 antagonist counterscreen hit in parental CHO-K1 cells; ATP-induced calcium, Fluo-8 fluorescence; inhibition, % at 3 µM; 0.6% of 360,000 active; AID 602250;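 active means inhibition above a per-plate cutoff, the plate's mean sample inhibition plus 3 SD, cut at about 24% in these data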;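 further: 0% = DMSO plus EC80 ATP and 100% = DMSO alone without ATP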
M4 PAM: potentiates acetylcholine response at human M4 receptor; AID 624126; CHO-K1 hM4/Gqi5, Fluo-8 calcium fluorescence, ACh EC20; 0% = ACh EC20, 100% = maximal ACh; P08173; activation, % at 3 µM; 0.4% of 360,000 active;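 active means activation above its plate's cutoff, the mean activation of sample wells plus 3 SD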
CHRM4 antagonist: blocks acetylcholine activation of human M4 receptor; CHO-hM4 cells, ACh EC80, Fluo-8 calcium fluorescence; inhibition, % at 3 µM; 0.73% of 360,000 active;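 active means inhibition above its plate's cutoff, the mean inhibition of sample wells plus 3 SD, cut at about 27% in these data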;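 further: 0% = acetylcholine EC80 with DMSO and 100% = DMSO without agonist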
* marks the source's active call; other numbers are inactive results.

Results for CCOc1cc(C(=O)NC(CC(=O)O)c2ccc(OC3CCCC3)cc2)cc(OCC)c1OCC (centres undefined) ?
M1 PAM parental: 2; CHO-K1 Ca ag: 3; CHRM4 agonist: 1; CHO-K1 Ca antag: 32*; M4 PAM: 2; CHRM4 antagonist: -4

Results for O=Cc1ccc(C(=O)OCC(=O)Nc2ccc(F)cc2F)cc1 ?
M1 PAM parental: 26; CHO-K1 Ca ag: 1; CHRM4 agonist: 2; CHO-K1 Ca antag: -25; M4 PAM: 7; CHRM4 antagonist: -9

How did Cc1cccc(NS(=O)(=O)c2cc3c4c(c2)CC(=O)N4CCC3)c1C do in these assays?
M1 PAM parental: 13; CHO-K1 Ca ag: 3; CHRM4 agonist: 5; CHO-K1 Ca antag: -9; M4 PAM: 3; CHRM4 antagonist: -8

Results for Cc1ccccc1C(=O)NNC(=S)NC(=O)c1ccccc1 ?
M1 PAM parental: -13; CHO-K1 Ca ag: 55*; CHRM4 agonist: 41*; CHO-K1 Ca antag: 5; M4 PAM: -5; CHRM4 antagonist: 1

Results for Cc1ccc(S(=O)(=O)NCCSc2nnnn2-c2ccc(C(N)=O)cc2)cc1 ?
M1 PAM parental: 3; CHO-K1 Ca ag: 0; CHRM4 agonist: 2; CHO-K1 Ca antag: -2; M4 PAM: -1; CHRM4 antagonist: -12

Results for O=C1c2cccc3c([N+](=O)[O-])ccc(c23)C(=O)N1c1nccs1 ?
M1 PAM parental: -8; CHO-K1 Ca ag: 0; CHRM4 agonist: -2; CHO-K1 Ca antag: 21; M4 PAM: -12; CHRM4 antagonist: 36*

What do the screens show for `Cc1ccc(-c2nn(-c3ccccc3)cc2C(=O)Nc2ccc(C)c(S(=O)(=O)N3CCOCC3)c2)cc1`?
M1 PAM parental: -14; CHO-K1 Ca ag: 0; CHRM4 agonist: 1; CHO-K1 Ca antag: 24*; M4 PAM: 3; CHRM4 antagonist: 1

Results for O=C(NCCc1ccc(Cl)cc1)c1cccc(S(=O)(=O)N2CCCC2)c1 ?
M1 PAM parental: -2; CHO-K1 Ca ag: 1; CHRM4 agonist: 6; CHO-K1 Ca antag: 8; M4 PAM: -2; CHRM4 antagonist: -17

How did COc1ccc(CNc2cccc3[nH]c(C(F)(F)F)nc23)cc1 do in these assays?
M1 PAM parental: 14; CHO-K1 Ca ag: 0; CHRM4 agonist: 0; CHO-K1 Ca antag: -10; M4 PAM: -2; CHRM4 antagonist: -3

Results for NS(=O)(=O)c1ccc(N=Nc2c(O)ccc3ccccc23)cc1 ?
M1 PAM parental: -9; CHO-K1 Ca ag: 0; CHRM4 agonist: 1; CHO-K1 Ca antag: -13; M4 PAM: -4; CHRM4 antagonist: -3

How did C/C(=N\NC(=O)COc1ccc(C)cc1C(C)C)c1ccc(-n2ccnc2)cc1 do in these assays?
M1 PAM parental: 28; CHO-K1 Ca ag: 1; CHRM4 agonist: 1; CHO-K1 Ca antag: -10; M4 PAM: -5; CHRM4 antagonist: 48*

What do the screens show for `CN(C)CCC(=O)N1c2ccccc2Sc2ccc(C(F)(F)F)cc21`?
M1 PAM parental: 18; CHO-K1 Ca ag: 2; CHRM4 agonist: 1; CHO-K1 Ca antag: -3; M4 PAM: -17; CHRM4 antagonist: 99*

How did COc1ccccc1OCCC(=O)Nc1nc(C)cs1 do in these assays?
M1 PAM parental: 20; CHO-K1 Ca ag: 2; CHRM4 agonist: 1; CHO-K1 Ca antag: -18; M4 PAM: -6; CHRM4 antagonist: 6

Results for CN1CCN(c2nc3c(c(=O)[nH]c(=O)n3C)n2CCSc2nc3ccccc3s2)CC1 ?
M1 PAM parental: -9; CHO-K1 Ca ag: 0; CHRM4 agonist: 1; CHO-K1 Ca antag: 27*; M4 PAM: 1; CHRM4 antagonist: -16

Results for O=c1oc2ccccc2c(Nc2ccc(F)cc2)c1[N+](=O)[O-] ?
M1 PAM parental: 15; CHO-K1 Ca ag: 19*; CHRM4 agonist: 7; CHO-K1 Ca antag: -9; M4 PAM: -3; CHRM4 antagonist: -10

What do the screens show for `CSc1cccc(NS(=O)(=O)c2ccc3c(c2)CCN3C(C)=O)c1`?
M1 PAM parental: -29; CHO-K1 Ca ag: 18*; CHRM4 agonist: 21; CHO-K1 Ca antag: 29*; M4 PAM: -12; CHRM4 antagonist: 3

What do the screens show for `Cc1cc(C)cc(OCC2CNC(=O)O2)c1` (centres undefined)?
M1 PAM parental: 21; CHO-K1 Ca ag: 0; CHRM4 agonist: 0; CHO-K1 Ca antag: -14; M4 PAM: 0; CHRM4 antagonist: -7

Results for Cc1c(N=Cc2nc3ccccc3[nH]2)c(=O)n(-c2ccccc2)n1C ?
M1 PAM parental: -6; CHO-K1 Ca ag: 0; CHRM4 agonist: 1; CHO-K1 Ca antag: 31*; M4 PAM: -4; CHRM4 antagonist: 5

Results for COc1ccc(C(=O)OCC(=O)Nc2cccc(C(C)=O)c2)c(OC)c1OC ?
M1 PAM parental: -2; CHO-K1 Ca ag: 16*; CHRM4 agonist: 8; CHO-K1 Ca antag: 4; M4 PAM: 3; CHRM4 antagonist: -6

Results for CC(C(=O)NCC1CCCO1)N(C(=O)c1snc(C(N)=O)c1N)c1cccc(F)c1 (centres undefined) ?
M1 PAM parental: 22; CHO-K1 Ca ag: 0; CHRM4 agonist: 1; CHO-K1 Ca antag: -8; M4 PAM: 4; CHRM4 antagonist: 1

What do the screens show for `O=C(NNC(=O)c1cnccc1C(F)(F)F)c1ccccc1`?
M1 PAM parental: 7; CHO-K1 Ca ag: 16*; CHRM4 agonist: 0; CHO-K1 Ca antag: 16; M4 PAM: -10; CHRM4 antagonist: -6

How did Cc1cccc(NC(=O)CN(CC2CCCO2)C(=O)c2cc(S(=O)(=O)N(C)C)ccc2F)c1C (centres undefined) do in these assays?
M1 PAM parental: 8; CHO-K1 Ca ag: 0; CHRM4 agonist: 2; CHO-K1 Ca antag: -6; M4 PAM: 3; CHRM4 antagonist: -3

What do the screens show for `COCCN(C(=O)COC(=O)c1cccnc1SC)c1c(N)n(Cc2ccccc2)c(=O)[nH]c1=O`?
M1 PAM parental: -25; CHO-K1 Ca ag: 0; CHRM4 agonist: 1; CHO-K1 Ca antag: -6; M4 PAM: 22*; CHRM4 antagonist: -13

How did CC(=O)c1cccc(NC(=O)C(C)Sc2nnc3ccccn23)c1 (centres undefined) do in these assays?
M1 PAM parental: -14; CHO-K1 Ca ag: 3; CHRM4 agonist: 0; CHO-K1 Ca antag: 5; M4 PAM: 1; CHRM4 antagonist: -6

How did O=[N+]([O-])c1cc(S(=O)(=O)NCCN2CCOCC2)ccc1Sc1nnnn1-c1ccccc1 do in these assays?
M1 PAM parental: 23; CHO-K1 Ca ag: 3; CHRM4 agonist: 3; CHO-K1 Ca antag: -2; M4 PAM: -16; CHRM4 antagonist: 49*

What do the screens show for `Cc1ccc(NC(=O)CCC(=O)Nc2nnc(C3CCCCC3)s2)cc1`?
M1 PAM parental: -9; CHO-K1 Ca ag: 0; CHRM4 agonist: 0; CHO-K1 Ca antag: 0; M4 PAM: 20*; CHRM4 antagonist: 0
